Structures are written as SMILES. For some of these results: Measured potencies and affinities stand elsewhere.

Holding throughout (parameters): scale not given: direction of the effect not stated beside the values
In experiment [1] the target is Protein translocase subunit SecA (Escherichia coli (strain K12)) (UniProt P10408). Put plainly: Assay to Identify E. coli SecA ATPase Inhibitors. The class given is functional. The note with it: 30 µM.
Experiment [2] concerns the target T1, Ubiquitin-activating enzyme e1, putative (Leishmania donovani (strain BPK282A1)) (UniProt E9BSI1).
T1 sequence (whole entry): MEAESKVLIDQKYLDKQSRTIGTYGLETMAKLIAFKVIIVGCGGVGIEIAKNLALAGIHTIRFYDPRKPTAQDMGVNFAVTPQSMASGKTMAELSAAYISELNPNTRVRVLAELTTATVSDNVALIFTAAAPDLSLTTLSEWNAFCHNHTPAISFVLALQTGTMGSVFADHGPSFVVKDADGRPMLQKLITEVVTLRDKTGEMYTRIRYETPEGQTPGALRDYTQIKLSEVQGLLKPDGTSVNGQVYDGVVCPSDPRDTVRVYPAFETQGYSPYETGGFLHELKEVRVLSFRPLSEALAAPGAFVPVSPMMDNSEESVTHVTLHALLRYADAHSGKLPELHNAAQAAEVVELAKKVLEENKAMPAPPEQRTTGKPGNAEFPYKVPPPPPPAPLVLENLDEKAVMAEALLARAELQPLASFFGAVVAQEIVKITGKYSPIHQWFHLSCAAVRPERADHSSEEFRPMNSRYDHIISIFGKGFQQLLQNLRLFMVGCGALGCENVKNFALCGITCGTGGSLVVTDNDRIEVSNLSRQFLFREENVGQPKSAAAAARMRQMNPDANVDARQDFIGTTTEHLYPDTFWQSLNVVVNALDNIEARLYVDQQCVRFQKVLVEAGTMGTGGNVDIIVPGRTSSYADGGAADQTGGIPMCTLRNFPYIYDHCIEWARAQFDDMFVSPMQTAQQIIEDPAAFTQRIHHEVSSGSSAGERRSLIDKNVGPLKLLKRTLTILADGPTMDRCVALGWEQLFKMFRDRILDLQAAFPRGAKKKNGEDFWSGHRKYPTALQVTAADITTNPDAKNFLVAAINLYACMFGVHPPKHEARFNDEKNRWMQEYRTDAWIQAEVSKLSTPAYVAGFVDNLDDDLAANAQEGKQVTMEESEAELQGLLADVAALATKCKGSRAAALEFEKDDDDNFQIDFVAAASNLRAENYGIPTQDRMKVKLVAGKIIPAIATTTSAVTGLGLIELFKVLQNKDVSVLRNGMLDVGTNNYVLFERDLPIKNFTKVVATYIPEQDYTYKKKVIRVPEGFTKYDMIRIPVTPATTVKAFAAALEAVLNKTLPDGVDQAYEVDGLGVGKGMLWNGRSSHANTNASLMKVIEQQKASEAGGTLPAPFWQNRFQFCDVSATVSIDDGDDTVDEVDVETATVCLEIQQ
Put plainly: Leishmania donovani Ubiquitin Activating Enzyme (LdE1). The class given is functional. The note with it: 30 µM.

The target in experiment [3] is AMP-activated protein kinase, AMPK (Homo sapiens) (UniProt P54646+O43741+P54619+Q9UGJ0+Q9Y478+Q13131+Q9UGI9). Put plainly: AMP-dependent Kinase enzyme assay. An in vitro enzyme assay that detects ADP turnover that is directly proportional to AMPK activity. This uses naive AMPK that is activated during the assay with MK-8722. The class given is functional. The note with it: 30 µM.

For experiment [4], the target named is Sialic acid-binding Ig-like lectin 9 (Homo sapiens) (UniProt Q9Y336). Put plainly: Hs-Siglec9 ALPHAscreen SOP 20170721. The note with it: 10 µM. In general terms: Alpha assays give light when donor and acceptor beads are brought close together.
Chain of Sialic acid-binding Ig-like lectin 9 (Homo sapiens) (Q9Y336 whole entry): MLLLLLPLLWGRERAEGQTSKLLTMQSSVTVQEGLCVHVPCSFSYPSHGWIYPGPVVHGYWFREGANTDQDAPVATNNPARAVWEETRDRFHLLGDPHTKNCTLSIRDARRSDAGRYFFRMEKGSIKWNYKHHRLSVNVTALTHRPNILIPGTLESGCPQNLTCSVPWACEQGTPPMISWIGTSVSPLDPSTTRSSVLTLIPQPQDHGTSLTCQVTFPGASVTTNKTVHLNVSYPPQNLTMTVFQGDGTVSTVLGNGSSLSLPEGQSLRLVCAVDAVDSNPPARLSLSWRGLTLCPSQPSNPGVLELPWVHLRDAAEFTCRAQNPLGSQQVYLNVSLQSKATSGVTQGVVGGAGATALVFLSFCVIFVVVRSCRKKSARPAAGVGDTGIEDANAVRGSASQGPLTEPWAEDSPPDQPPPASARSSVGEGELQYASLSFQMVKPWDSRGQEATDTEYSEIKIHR
A further experiment deals with Trypanosoma cruzi. Put plainly: Trypanosoma cruzi phosphomannomutase and mannose-1-phosphate guanylyltransferase assay. The class given is functional. The note with it: 10 µM.
Experiment [5] concerns the target T2, Arginase-2, mitochondrial (Homo sapiens) (UniProt P78540).
T2 sequence (whole entry): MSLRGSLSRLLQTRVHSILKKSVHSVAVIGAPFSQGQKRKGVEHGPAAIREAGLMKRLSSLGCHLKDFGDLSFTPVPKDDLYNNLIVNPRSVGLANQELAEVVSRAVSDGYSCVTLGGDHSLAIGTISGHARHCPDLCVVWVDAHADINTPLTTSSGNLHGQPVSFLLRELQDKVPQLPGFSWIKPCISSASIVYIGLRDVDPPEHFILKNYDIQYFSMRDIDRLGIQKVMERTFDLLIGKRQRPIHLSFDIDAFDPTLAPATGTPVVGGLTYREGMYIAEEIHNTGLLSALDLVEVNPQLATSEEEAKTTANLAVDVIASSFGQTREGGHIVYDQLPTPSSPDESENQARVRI
Put plainly: in vitro enzyme assay to detect the production of urea directly proportional to the activity of Arginase II. Further: in the data most compounds retested in dose-response had high values. The class given is functional. The note with it: 33.3 µM.

The target of experiment [6] is T3, Proteasome subunit beta (Trypanosoma cruzi) (UniProt O96673).
T3 sequence (whole entry): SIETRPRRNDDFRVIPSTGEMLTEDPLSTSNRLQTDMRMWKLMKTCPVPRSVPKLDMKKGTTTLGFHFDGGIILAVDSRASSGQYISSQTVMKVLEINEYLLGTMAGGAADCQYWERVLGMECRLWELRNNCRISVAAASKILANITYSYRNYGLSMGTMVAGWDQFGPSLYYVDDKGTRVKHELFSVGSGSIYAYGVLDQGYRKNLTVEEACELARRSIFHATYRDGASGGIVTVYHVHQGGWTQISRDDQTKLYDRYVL
Put plainly: Trypanosoma cruzi proteasome chymotrypsin-like activity (TcProtChymo) assay. Further: in the data most compounds retested in dose-response had high values. The class given is functional. The note with it: 9.37 µM.

Another experiment is filed under the species Homo sapiens. Put plainly: To identify inhibition of the IFN signalling (Jak-Stat) pathway via expression of an eGFP reporter gene under the control of an IFN-stimulated response element (ISRE) containing MxA promoter. The class given is functional. The note with it: 30 µM. For orientation: In a reporter assay the amount or activity of a reporter protein is the signal.

Experiment [7] deals with T4, Tyrosyl-tRNA synthetase, putative (Trypanosoma cruzi (strain CL Brener)) (UniProt Q4DSP6).
T4 sequence (whole entry): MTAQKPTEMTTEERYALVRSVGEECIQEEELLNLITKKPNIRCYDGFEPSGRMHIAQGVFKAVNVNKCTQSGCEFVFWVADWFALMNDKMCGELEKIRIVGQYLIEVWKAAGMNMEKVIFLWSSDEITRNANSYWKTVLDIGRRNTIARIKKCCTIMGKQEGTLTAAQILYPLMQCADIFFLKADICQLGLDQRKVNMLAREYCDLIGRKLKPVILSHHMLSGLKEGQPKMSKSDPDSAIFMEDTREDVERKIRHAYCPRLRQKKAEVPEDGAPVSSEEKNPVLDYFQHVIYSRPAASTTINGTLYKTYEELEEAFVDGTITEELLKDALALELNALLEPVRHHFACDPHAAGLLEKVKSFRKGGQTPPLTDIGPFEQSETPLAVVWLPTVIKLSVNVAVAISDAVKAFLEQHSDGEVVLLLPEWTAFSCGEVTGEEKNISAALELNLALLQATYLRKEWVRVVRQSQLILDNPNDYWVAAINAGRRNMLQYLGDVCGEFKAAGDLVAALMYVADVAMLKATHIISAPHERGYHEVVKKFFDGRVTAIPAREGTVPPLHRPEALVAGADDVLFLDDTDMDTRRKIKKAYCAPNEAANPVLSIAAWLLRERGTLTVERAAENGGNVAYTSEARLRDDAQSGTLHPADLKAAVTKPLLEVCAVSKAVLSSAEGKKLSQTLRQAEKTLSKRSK
Put plainly: Trypanosoma cruzi tyrosyl tRNA synthetase (TcYRS) _High Tyrosine SOP. Further: in the data most compounds retested in dose-response had high values. The class given is functional. The note with it: 30 µM.

The target of experiment [8] is T4, Tyrosyl-tRNA synthetase, putative (Trypanosoma cruzi (strain CL Brener)). Put plainly: Trypanosoma cruzi tyrosyl tRNA synthetase (TcYRS) SOP. The class given is functional. The note with it: 30 µM.
The target of experiment [9] is Chromo domain-containing protein 1 (Saccharomyces cerevisiae (strain ATCC 204508 / S288c) (Baker's yeast)) (UniProt P32657). Put plainly: ScCHD-1 Enzyme Inhibition Assay. Further: in the data most compounds retested in dose-response had high values. The class given is functional. The note with it: 30 µM.
Chain of Chromo domain-containing protein 1 (Saccharomyces cerevisiae (strain ATCC 204508 / S288c) (Baker's yeast)) (P32657 whole entry, the tested form may be a part): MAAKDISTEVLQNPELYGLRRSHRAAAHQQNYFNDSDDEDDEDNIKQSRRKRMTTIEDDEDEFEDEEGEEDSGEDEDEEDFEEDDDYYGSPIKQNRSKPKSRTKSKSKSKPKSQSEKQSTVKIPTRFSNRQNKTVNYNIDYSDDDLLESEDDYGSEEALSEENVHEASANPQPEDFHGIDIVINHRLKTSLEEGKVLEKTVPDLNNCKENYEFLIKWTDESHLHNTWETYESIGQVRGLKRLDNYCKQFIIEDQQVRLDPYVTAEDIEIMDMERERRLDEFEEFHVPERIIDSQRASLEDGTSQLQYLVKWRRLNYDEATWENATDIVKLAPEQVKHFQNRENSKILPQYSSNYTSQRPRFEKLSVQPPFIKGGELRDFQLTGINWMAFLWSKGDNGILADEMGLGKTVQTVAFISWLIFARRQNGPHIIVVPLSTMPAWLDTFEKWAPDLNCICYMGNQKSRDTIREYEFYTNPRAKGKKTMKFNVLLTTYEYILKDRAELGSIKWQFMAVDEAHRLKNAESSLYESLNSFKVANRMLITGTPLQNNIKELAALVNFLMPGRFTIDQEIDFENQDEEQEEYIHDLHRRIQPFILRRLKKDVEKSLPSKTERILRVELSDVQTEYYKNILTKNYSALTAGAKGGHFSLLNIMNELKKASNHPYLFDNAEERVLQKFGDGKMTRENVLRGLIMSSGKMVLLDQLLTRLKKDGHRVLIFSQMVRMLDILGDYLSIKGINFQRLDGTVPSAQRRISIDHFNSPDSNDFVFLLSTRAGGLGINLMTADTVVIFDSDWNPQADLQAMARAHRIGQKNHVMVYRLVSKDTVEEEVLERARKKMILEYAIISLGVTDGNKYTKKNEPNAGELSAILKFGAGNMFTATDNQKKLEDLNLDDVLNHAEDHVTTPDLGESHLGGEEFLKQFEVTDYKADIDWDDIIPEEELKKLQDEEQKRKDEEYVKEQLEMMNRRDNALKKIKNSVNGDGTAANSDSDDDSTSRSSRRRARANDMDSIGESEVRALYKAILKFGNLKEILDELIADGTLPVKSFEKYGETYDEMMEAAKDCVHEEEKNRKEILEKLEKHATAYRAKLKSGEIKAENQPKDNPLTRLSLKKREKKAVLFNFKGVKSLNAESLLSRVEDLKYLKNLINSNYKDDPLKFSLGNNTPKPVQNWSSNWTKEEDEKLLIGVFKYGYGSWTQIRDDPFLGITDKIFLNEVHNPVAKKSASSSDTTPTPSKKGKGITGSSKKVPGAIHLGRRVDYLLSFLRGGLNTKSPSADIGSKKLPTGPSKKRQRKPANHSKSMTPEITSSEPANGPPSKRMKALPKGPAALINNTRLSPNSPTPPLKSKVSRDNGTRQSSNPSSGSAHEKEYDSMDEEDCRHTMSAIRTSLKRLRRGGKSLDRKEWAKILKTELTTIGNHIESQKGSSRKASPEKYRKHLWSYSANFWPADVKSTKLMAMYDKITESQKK

Chain of Protein translocase subunit SecA (Escherichia coli (strain K12)) (P10408 whole entry): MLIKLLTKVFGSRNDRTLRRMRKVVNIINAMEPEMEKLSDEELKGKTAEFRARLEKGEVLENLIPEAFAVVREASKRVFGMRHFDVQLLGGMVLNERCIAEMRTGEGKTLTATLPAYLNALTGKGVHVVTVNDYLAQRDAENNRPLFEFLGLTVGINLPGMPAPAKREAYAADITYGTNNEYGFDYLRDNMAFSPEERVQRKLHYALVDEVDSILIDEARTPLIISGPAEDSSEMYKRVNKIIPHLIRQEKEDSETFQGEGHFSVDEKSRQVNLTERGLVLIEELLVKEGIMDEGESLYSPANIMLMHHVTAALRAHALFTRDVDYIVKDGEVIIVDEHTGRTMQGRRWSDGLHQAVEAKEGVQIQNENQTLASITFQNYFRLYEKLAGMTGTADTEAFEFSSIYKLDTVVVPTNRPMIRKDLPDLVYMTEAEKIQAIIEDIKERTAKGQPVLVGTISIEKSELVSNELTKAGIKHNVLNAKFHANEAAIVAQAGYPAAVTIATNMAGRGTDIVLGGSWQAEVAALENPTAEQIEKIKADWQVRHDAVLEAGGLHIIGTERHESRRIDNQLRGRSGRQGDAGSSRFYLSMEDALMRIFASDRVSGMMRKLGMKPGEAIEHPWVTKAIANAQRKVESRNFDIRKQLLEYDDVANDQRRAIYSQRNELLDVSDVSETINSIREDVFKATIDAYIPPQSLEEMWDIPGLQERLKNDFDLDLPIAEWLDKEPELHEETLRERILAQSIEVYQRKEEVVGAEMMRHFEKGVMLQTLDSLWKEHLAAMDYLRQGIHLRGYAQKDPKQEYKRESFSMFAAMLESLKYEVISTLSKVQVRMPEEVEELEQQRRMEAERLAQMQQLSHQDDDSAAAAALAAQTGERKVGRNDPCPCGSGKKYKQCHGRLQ

Turning to `CNC(=O)[C@@]12CCCN(c3ncccn3)[C@@H]1CN(C(=O)NC(C)C)C2`, the Percent Effect was -0.175% in experiment [1]; 20.8% in experiment [2]; 3.44% in experiment [3]; -13.2% in experiment [4]; -0.296% in the experiment on Trypanosoma cruzi; 1.94% in experiment [5]. Further, the Percent Effect in experiment [6] is 16.5%; in the experiment listed under Homo sapiens, 12.8%; in [7], -6.35%; in experiment [8] it was 14.1%; in experiment [9] it was -12.4%.

Regarding `COc1c(C)cnc(CSc2nnc(C)s2)c1C`, the Percent Effect in [1] was -4.15%; in experiment [2] it was 5.33%; in experiment [3], -1.7%; in experiment [4], 12.8%; with Trypanosoma cruzi, 6.33%; in experiment [5] it was 8.33%. The Percent Effect in [6] was 4.53%; in the experiment filed under Homo sapiens, 6.59%; in experiment [7], 1.64%; in experiment [8] it was 6.17%; in experiment [9] it was -14.7%.

With `CN1C(=O)C(c2ccccc2)CC12CCN(CCOCCO)CC2` (stereo unspecified), the Percent Effect in experiment [1] is 1.44%; in experiment [2], 10.7%; in experiment [3] it was -6.48%; in experiment [4], 0.314%; in the experiment on Trypanosoma cruzi, -9.64%; in [5], 3.12%. For the same compound, the Percent Effect in experiment [6] is 19.2%; in the experiment filed under Homo sapiens, 15.2%; in experiment [7], 3.83%; in experiment [8], -8.64%; in experiment [9], -5.07%.

For `Cc1cccnc1CNc1cc(N2CCCC2CO)ncn1` (stereo unspecified), the Percent Effect in experiment [1] was -2.07%; in [2], 2.6%; in experiment [3] it was -9.88%; in [4], 14.4%; in the experiment with Trypanosoma cruzi it was 2.25%; in experiment [5], -3.56%. Also, the Percent Effect in experiment [6] was 8.11%; in the experiment listed under Homo sapiens, 11.7%; in experiment [7], 2.91%; in [8] it was 9.76%; in experiment [9], -6.83%.

On to `O=C(CCc1nc2cccnc2[nH]1)Nc1cccnc1`, for which the Percent Effect in experiment [1] was -3.23%; in experiment [2], 22.7%; in experiment [3] it was -1.32%; in experiment [4], 1.96%; in the experiment on Trypanosoma cruzi, 3.14%; in experiment [5], -2.29%. The Percent Effect in experiment [6] is 14.1%; in the experiment filed under Homo sapiens it was -1.85%; in [7], 2.12%; in experiment [8] it was 20.5%; in experiment [9] it was -7.05%.

In the case of `Cc1ccc(-c2nc(CNC3CCc4ncnn4C3)co2)c(C)c1` (stereo unspecified), the Percent Effect in experiment [1] is -7.34%; in [2] it was -41.6%; in experiment [3], -3.33%; in experiment [4], 17.9%; in the experiment on Trypanosoma cruzi, 6.18%; in experiment [5], 0%. For the same compound, the Percent Effect turned out to be 7.09% in [6]; 9.71% in the experiment listed under Homo sapiens; 10.7% in experiment [7]; 19.5% in experiment [8]; 80.3% in experiment [9].

For the compound `COc1cc(C(=O)Nc2nc(C)no2)ccc1C`, the Percent Effect was -6.11% in experiment [1]; 25.3% in experiment [2]; -1.3% in experiment [3]; -0.471% in experiment [4]; 3.12% in the experiment on Trypanosoma cruzi; -4.56% in experiment [5]. In addition, the Percent Effect was 4.83% in experiment [6]; 33.2% in the experiment filed under Homo sapiens; 7.39% in experiment [7]; 26.6% in experiment [8]; -8.84% in experiment [9].

In the case of `N#Cc1ncn(CC(=O)Nc2cc(Cl)ccc2F)n1`, the Percent Effect in experiment [1] is -7.02%; in experiment [2], 13.7%; in [3], 6.62%; in experiment [4], 0.779%; in the experiment on Trypanosoma cruzi, 1.59%; in experiment [5], -4.79%. Also, the Percent Effect in experiment [6] is 1.8%; in the experiment filed under Homo sapiens it was -12.8%; in [7] it was 3.12%; in [8] it was 6.17%; in experiment [9], 1.6%.

Take `COc1ccc(C)cc1NC(=O)Nc1cnc(N2CCN(C)CC2)nc1`: the Percent Effect in experiment [1] is -1.71%; in [2] it was 7.79%; in experiment [3], 2.48%; in experiment [4], -0.124%; in the experiment with Trypanosoma cruzi it was 5.42%; in experiment [5], -12.3%. In addition, the Percent Effect is 8.18% in [6]; 36.4% in the experiment filed under Homo sapiens; 6.35% in [7]; 11.5% in experiment [8]; -11.3% in experiment [9].

As to `Cc1nc(C)n(CC2CN(c3ncccn3)Cc3nccn3C2)n1` (stereo unspecified), the Percent Effect in experiment [1] is -6.81%; in [2], 8.11%; in experiment [3] it was -2.43%; in [4] it was 1.67%; in the experiment with Trypanosoma cruzi, -3.42%; in [5], -2.73%. For the same compound, the Percent Effect in [6] is 6.44%; in the experiment filed under Homo sapiens, 2.81%; in experiment [7], 2.15%; in experiment [8], 11.1%; in experiment [9], -2.96%.

Regarding `COc1cccc(COCC(=O)N2CCCC(n3ccnc3)C2)c1` (stereo unspecified), the Percent Effect in experiment [1] is -4.67%; in experiment [2] it was 18.9%; in experiment [3], 21.3%; in [4], -4.82%; with Trypanosoma cruzi it was -6.13%; in experiment [5], 0.802%. The Percent Effect in experiment [6] is 3.06%; in the experiment filed under Homo sapiens, 10.7%; in experiment [7], 6.4%; in experiment [8], 11.1%; in [9], -5.14%.

(Values after ChEMBL document CHEMBL3988442, “University of Dundee, Small-Polar-MMV Screening Library” (2021).)
